Activity calls are given as the source filed them.
Assays:
[1] = optical density shifts of acrAB sulA E. coli – strain DRC41, OD650, 48 h, E. coli filamentation inducer project, primary screen (AID 1152); conditions: higher = more signal, called active from +8 up or from −8 down;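 further: E. coli MC1000 strain DRC41 lacking acrAB efflux pump and sulA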
[2] = probe aLefty1 binding on compound microarray – biochemical, small-molecule microarray, 635/667 nm fluorescence, primary screen (AID 1153); conditions: higher = more signal;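 further: score merges spot fluorescence with signal-to-noise ratio from the scanned slide images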
[3] = plasmodial surface anion channel blockers, osmotic lysis – cell-based, P. falciparum Indochina, OD700, 1 h, primary screen (AID 1154); conditions: P. falciparum Indochina infected RBC osmotic lysis, higher = more signal, called active from +8 up or from −8 down
[4] = plasmodial surface anion channel blockers, osmotic lysis – cell-based, P. falciparum Indochina, OD700, 2 h, primary screen (AID 1155);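 further: lysis reports solute entry through the parasite surface anion channel PSAC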; conditions: P. falciparum Indochina infected erythrocytes, higher = more signal, called active from +8 up or from −8 down
[5] = changes in parasitized red cell lysis, either direction – P. falciparum Indochina, OD700, 3 h, PSAC antagonist project, primary screen (AID 1156); conditions: P. falciparum-infected erythrocytes, osmotic lysis, higher = more signal, called active from +8 up or from −8 down
[6] = plasmodial surface anion channel blockers, osmotic lysis – cell-based, P. falciparum Indochina, OD700, 18 h, primary screen (AID 1157); conditions: P. falciparum Indochina infected erythrocytes, osmotic lysis OD700, 18 h; higher = more signal, called active from +8 up or from −8 down
[7] = S6 kinase pathway phospho-S6 level changes – cell-based, A549, cytoblot, luminescence, serum-stimulated, primary screen (AID 1158); conditions: 5 h, higher = more signal;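 further: serum-stimulated A549 lung adenocarcinoma cells; signal is phosphorylated S6 detected by cytoblot immunostaining with HRP secondary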
[8] = molecular target: NADPH oxidase 2 (Homo sapiens) (UniProt P04839); assay: compounds shifting NOX2 Amplex Red fluorescence – cell-based, HEK293-NOX2, PMA-stimulated, NOX inhibitor project, primary screen (AID 1159); conditions: 45 min, higher = more signal, called active from +8 up or from −8 down; further: test concentration not given here
[9] = molecular target: NADPH oxidase 4 (Homo sapiens) (UniProt Q9NPH5); assay: compounds shifting NOX4 Amplex Red fluorescence – cell-based, HEK293-NOX4, tetracycline-induced, NOX inhibitor project, primary screen (AID 1160); conditions: HEK293-NOX4, Amplex Red H2O2 fluorescence, 45 min; higher = more signal, called active from +8 up or from −8 down
[10] = molecular target: NADPH oxidase 5 (Homo sapiens) (UniProt Q96PH1); assay: compounds shifting NOX5 Amplex Red fluorescence – cell-based, HEK293-NOX5, NOX inhibitor project, primary screen (AID 1161); conditions: HEK293-NOX5, ionomycin, 45 min, higher = more signal
[11] = compound effects on lung adenocarcinoma cell viability – A549, calcein-AM fluorescence, 48 h, basal, profiling panel (AID 1162); conditions: higher = more signal; further: test concentration not given here
[12] = compound effects on differentiated 3T3-L1 adipocyte viability – cell-based, 3T3-L1 adipocytes, calcein-AM fluorescence, 48 h, basal, profiling panel (AID 1163); conditions: 3T3-L1 adipocytes viability, higher = more signal; further: test concentration not given here
[13] = compound effects on hepatocellular carcinoma cell viability – HepG2, calcein-AM fluorescence, 48 h, basal, profiling panel (AID 1164); conditions: higher = more signal; further: test concentration not given here
[14] = compound effects on multiple myeloma cell viability – MM1S, calcein-AM fluorescence, 48 h, basal, profiling panel (AID 1165); conditions: higher = more signal; further: test concentration not given here
[15] = calcein-AM signal in unstimulated myeloma cells – cell-based, calcein-AM fluorescence, 48 h, PK04 Diversity Set, profiling panel (AID 1166); conditions: RPMI8226 myeloma viability, higher = more signal;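 further: cells grown under basal conditions without added stimulus; test concentration not given here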
[16] = JC-1 mitochondrial signal, unstimulated HepG2 cells – cell-based, JC-1 fluorescence, 24 h, 100 nL compound, profiling panel (AID 1167); conditions: HepG2 mitochondrial potential, higher = more signal; further: test concentration not given here
[17] = JC-1 mitochondrial signal, unstimulated adipocytes – cell-based, JC-1 fluorescence, 3T3-L1 adipocytes, 24 h, 100 nL compound, profiling panel (AID 1168); conditions: JC-1 mitochondrial fluorescence, higher = more signal, called active from +8 up or from −8 down; further: test concentration not given here
[18] = JC-1 mitochondrial signal, unstimulated myeloma cells – cell-based, JC-1 fluorescence, RPMI8226, 24 h, 100 nL compound, profiling panel (AID 1169); conditions: JC-1 mitochondrial potential fluorescence, higher = more signal; further: test concentration not given here
[19] = JC-1 mitochondrial signal, unstimulated MM1S myeloma – cell-based, JC-1 fluorescence, 24 h, 100 nL compound, profiling panel (AID 1170); conditions: MM1S mitochondrial potential, higher = more signal; further: test concentration not given here
[20] = resazurin metabolic signal in A549 cells – cell-based, resazurin fluorescence, 24 h, PK04 Diversity Set, profiling panel (AID 1171); conditions: A549 viability, higher = more signal, called active from +8 up or from −8 down; further: test concentration not given here

Sequence of NADPH oxidase 4 (Homo sapiens) (Q9NPH5 whole entry, looked up): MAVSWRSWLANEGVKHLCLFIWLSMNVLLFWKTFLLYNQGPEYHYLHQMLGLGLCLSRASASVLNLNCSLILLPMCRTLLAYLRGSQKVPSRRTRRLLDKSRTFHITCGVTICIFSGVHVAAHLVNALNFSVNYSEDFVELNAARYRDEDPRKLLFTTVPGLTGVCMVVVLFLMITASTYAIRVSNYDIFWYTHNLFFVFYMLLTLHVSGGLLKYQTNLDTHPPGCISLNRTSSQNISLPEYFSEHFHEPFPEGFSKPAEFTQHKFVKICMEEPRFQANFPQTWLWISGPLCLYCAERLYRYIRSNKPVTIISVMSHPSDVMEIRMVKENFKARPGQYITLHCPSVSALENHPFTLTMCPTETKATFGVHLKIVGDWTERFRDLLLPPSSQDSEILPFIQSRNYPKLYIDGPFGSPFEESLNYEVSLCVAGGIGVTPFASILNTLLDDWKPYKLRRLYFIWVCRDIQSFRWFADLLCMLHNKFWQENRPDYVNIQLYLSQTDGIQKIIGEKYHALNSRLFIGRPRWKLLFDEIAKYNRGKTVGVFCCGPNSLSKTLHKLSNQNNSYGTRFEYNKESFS
Sequence of NADPH oxidase 5 (Homo sapiens) (Q96PH1 whole entry, looked up): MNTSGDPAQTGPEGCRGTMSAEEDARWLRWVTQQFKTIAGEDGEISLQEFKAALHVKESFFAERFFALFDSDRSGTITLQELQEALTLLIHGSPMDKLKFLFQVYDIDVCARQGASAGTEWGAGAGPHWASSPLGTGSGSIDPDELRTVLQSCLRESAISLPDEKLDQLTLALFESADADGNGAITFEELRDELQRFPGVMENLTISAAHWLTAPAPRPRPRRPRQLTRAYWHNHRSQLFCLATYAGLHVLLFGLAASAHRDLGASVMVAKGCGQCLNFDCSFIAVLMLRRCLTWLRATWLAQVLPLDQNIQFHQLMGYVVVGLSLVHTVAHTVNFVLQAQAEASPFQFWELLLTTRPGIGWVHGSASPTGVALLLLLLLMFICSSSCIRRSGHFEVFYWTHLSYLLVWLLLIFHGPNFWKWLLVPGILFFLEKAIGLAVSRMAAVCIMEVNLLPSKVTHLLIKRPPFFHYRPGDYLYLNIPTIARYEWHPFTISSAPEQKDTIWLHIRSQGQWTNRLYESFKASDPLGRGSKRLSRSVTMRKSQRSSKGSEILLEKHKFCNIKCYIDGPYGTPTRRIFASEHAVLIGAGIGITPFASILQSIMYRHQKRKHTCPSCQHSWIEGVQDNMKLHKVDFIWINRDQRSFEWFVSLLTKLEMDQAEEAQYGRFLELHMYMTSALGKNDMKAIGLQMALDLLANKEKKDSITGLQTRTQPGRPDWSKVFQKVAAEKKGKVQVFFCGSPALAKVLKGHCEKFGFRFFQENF
Sequence of NADPH oxidase 2 (Homo sapiens) (P04839 whole entry, looked up): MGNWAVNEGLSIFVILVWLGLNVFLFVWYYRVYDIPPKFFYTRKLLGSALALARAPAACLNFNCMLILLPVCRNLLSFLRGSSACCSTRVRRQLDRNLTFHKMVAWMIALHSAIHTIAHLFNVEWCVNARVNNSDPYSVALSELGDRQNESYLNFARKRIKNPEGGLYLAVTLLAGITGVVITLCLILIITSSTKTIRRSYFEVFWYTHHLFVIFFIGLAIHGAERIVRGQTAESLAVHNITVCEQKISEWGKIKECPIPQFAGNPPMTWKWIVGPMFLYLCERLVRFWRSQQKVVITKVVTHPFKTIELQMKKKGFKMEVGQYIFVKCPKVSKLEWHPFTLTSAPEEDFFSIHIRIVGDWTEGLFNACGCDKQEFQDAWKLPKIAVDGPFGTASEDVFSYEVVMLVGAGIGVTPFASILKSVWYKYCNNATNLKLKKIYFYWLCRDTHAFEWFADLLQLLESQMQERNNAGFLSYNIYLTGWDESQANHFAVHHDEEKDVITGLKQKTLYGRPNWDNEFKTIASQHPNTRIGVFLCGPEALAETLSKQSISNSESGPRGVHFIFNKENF

| SMILES | z-score [1] | composite z-score [2] | z-score [3] | z-score [4] | z-score [5] | z-score [6] | z-score [7] | z-score [8] | z-score [9] | z-score [10] | z-score [11] | z-score [12] | z-score [13] | z-score [14] | z-score [15] | z-score [16] | z-score [17] | z-score [18] | z-score [19] | z-score [20] |
| --- | --- | --- | --- | --- | --- | --- | --- | --- | --- | --- | --- | --- | --- | --- | --- | --- | --- | --- | --- | --- |
| C=CCNC(=O)[C@@H]1[C@H]2C(=O)O[C@H](c3ccccc3)[C@H](c3ccccc3)N2[C@H](c2ccc(O)cc2)[C@@]12C(=O)N(C(=O)OCCOC)c1ccc(C#CCCO)cc12 | -0.181 (inactive) | 0.0911 | 2.22 (inactive) | 0.517 (inactive) | 0.0855 (inactive) | 0.121 (inactive) | 0.0918 | 0.982 (inactive) | 0.194 (inactive) | 1.06 | 2.21 | 1.14 | 0.723 | -0.824 | 0.262 | -0.707 | 0.152 (inactive) | -0.15 | -0.839 | 0.292 (inactive) |
| COc1ccc(C(=O)Nc2cccc(CN3C(=O)[C@@]4(O[C@@H](CC(=O)N(CCO)Cc5ccccc5)[C@H]([Si](C)(C)c5ccc(OC)cc5)[C@H]4C)c4ccccc43)c2)cc1 | 1.23 (inactive) | -0.443 | 12.3 (active) | 0.833 (inactive) | -0.39 (inactive) | -1.31 (inactive) | 1.58 | 0.306 (inactive) | 0.56 (inactive) | 2.08 | -0.269 | 1.36 | -1.39 | -0.696 | -4.07 | 0.672 | 2.67 (inactive) | -0.865 | -0.789 | -2.23 (inactive) |
| COc1ccc(C#Cc2ccc3c(c2)[C@]2(C(=O)N3)[C@H](C(=O)N3CCCCCCC3)[C@H]3C(=O)O[C@H](c4ccccc4)[C@H](c4ccccc4)N3[C@@H]2c2ccc(O)cc2)cc1 | -0.821 (inactive) | 2.04 | 0.445 (inactive) | 0.391 (inactive) | -0.562 (inactive) | 0.271 (inactive) | -0.0624 | 0.697 (inactive) | 0.174 (inactive) | 0.00156 | -0.636 | 1.61 | -0.984 | 0.171 | -1.05 | -1.2 | 1.34 (inactive) | -0.582 | -0.191 | 0.601 (inactive) |
| Cc1ccc(S[C@]2(C(=O)NCc3ccccc3)CC(=O)N(Cc3cc(C(F)(F)F)cc(C(F)(F)F)c3)[C@@H]2c2ccc(CO)cc2I)cc1 | 1.66 (inactive) | 0.0903 | 3.13 (inactive) | 0.769 (inactive) | -0.0654 (inactive) | 0.598 (inactive) | 0.209 | 1.69 (inactive) | -1.24 (inactive) | 1.28 | 0.666 | 0.336 | -0.165 | -1.87 | -2.22 | 0.994 | -0.00208 (inactive) | -0.133 | -0.713 | 0.772 (inactive) |
| C=C(CCCC)C(=O)CC[C@@H](OC(=O)c1cccnc1)c1ccc(OCCO)cc1 | -0.704 (inactive) | 0.178 | 20.2 (active) | 4.63 (inactive) | -0.367 (inactive) | 0.774 (inactive) | -0.58 | -1.3 (inactive) | -0.918 (inactive) | -1.39 | 0.67 | 0.866 | 0.376 | -3.34 | -2.89 | -0.279 | -0.188 (inactive) | -0.673 | -0.652 | 0.116 (inactive) |
| CC(CO)N1C(=O)[C@@H]2[C@H]3C(=O)OCC=C[C@H]3OC23C=CCN(c2ccc(Cl)cc2)C(=O)[C@@H]13 (stereo not given in full) | 0.458 (inactive) | -0.283 | -0.499 (inactive) | -0.219 (inactive) | 0.639 (inactive) | 0.0119 (inactive) | -0.172 | 0.8 (inactive) | 0.28 (inactive) | 1.34 | 0.0473 | 0.311 | 0.336 | 0.829 | -0.485 | -0.321 | -0.574 (inactive) | -0.818 | 0.0977 | 0.957 (inactive) |
| CN1C(=O)[C@@]2(Cc3ccccc3)N=C(c3ccc(OCCCO)cc3)O[C@H]2c2ccccc21 | -0.0237 (inactive) | 0.501 | 31.8 (active) | 30.4 (active) | 2.93 (inactive) | 2.65 (inactive) | 0.385 | -1.74 (inactive) | 0.151 (inactive) | -1.64 | -1.11 | -0.597 | -1.61 | -2.71 | -4.45 | 0.384 | 1.69 (inactive) | -1.26 | -1.89 | -0.788 (inactive) |
| CCCCCCCCCCC(O)C1C=CC2C(=O)N(c3ccccc3)C(=O)C2N1Nc1ccccc1F (stereo not given) | -1.43 (inactive) | 0.145 | 2.64 (inactive) | 1.45 (inactive) | -0.518 (inactive) | 1.91 (inactive) | -0.827 | -0.534 (inactive) | 0.101 (inactive) | -1.24 | 0.059 | -0.849 | -0.016 | -0.598 | -0.105 | -0.777 | -0.45 (inactive) | -0.415 | -0.193 | 0.162 (inactive) |
| COCCOC(=O)N1C(=O)[C@@]2(c3cc(C#CCNC(N)=O)ccc31)[C@H](c1ccc(OCCO)cc1)N1[C@H](c3ccccc3)[C@H](c3ccccc3)OC(=O)[C@H]1[C@@H]2C(N)=O | 0.336 (inactive) | -0.346 | 4.37 (inactive) | 1.02 (inactive) | -0.383 (inactive) | 0.0173 (inactive) | -0.412 | 1.84 (inactive) | 1.34 (inactive) | 0.646 | 0.586 | -0.0118 | 0.334 | -1.24 | -0.668 | -1.7 | 0.407 (inactive) | -0.185 | -0.604 | 0.266 (inactive) |
